Compound activity (PubChem BioAssay)
In the library only some 3% were active in any assay of this set; here they are far more common.
FBPA coupling cs: qHTS Assay for Inhibitors of Fructose-1,6-bisphosphate Aldolase from Giardia Lamblia: Coupling assay counterscreen. coupling enzyme system counterscreen, AmpLite Red fluorescence. activity change, negative = inhibition, % at 58.2 µM, hits read low. 0.67% of 290,000 active. AID 2472, 2010; in the data active means activity change below about -30%
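First, compound is pin-transferred into glyceraldehyde-3-phosphate coupling-enzyme reagent at 57.5 uM final and held 10 min at RT. Next, substrate, coupling system and AmpLite Red are added. After 20 min RT, fluorescence (525/598 nm) is read.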
Tau FP inhib: qHTS for Inhibitors of Tau Fibril Formation, Fluorescence Polarization. AID 1468, 2008. 0.39% of 280,000 active. Potency, µM (series often up to 57.7 µM), without a hit: top-dose activity, negative = inhibition, hits mostly inhibitors. Microtubule-associated protein tau (Homo sapiens), P10636. K18 P301L tau heparin fibrillization, Alexa594 FP, 6 h; further: potency means the concentration at half of the fitted maximal effect; nearly all actives have a fitted effect of over 55% in size
Target sequence (P10636 561-689 P618L limits assumed): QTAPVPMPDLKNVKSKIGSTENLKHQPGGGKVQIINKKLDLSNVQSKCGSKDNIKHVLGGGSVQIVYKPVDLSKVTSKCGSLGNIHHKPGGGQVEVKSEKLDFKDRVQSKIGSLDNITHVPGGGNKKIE
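Recombinant K18 P301L […], labeled with Alexa 594 at 0.24 uM over 15 uM unlabeled; heparin inducer 20 uM final; 37 C, 6 hr; FP endpoint.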
JMJD2E inh: qHTS Assay for Inhibitors of Human Jumonji Domain Containing 2E (JMJD2E) | 1.6% of 230,000 active | Potency, µM (series often up to 57.1 µM), for inactives: at the highest dose activity change, negative = inhibition, hits mostly inhibitors | AID 2147, 2009 | JMJD2E catalytic domain, FDH-coupled NADH fluorescence (FDH is formaldehyde dehydrogenase) | Lysine-specific demethylase 4E (Homo sapiens), B2RXH2; active means well fitted inhibition curve with a large enough effect, not every such curve was filed as active; inconclusive means small, poorly fitted or top-dose-only effect, or another doubt; inactive means no such curve, though single readings can be large or run the other way;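 further: potency means the concentration at half of the fitted maximal effect; 0% = wells with enzyme and -100% = buffer wells without enzyme; nearly all actives have a fitted effect of over 50% in size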
Target sequence (B2RXH2 1-337 limits assumed): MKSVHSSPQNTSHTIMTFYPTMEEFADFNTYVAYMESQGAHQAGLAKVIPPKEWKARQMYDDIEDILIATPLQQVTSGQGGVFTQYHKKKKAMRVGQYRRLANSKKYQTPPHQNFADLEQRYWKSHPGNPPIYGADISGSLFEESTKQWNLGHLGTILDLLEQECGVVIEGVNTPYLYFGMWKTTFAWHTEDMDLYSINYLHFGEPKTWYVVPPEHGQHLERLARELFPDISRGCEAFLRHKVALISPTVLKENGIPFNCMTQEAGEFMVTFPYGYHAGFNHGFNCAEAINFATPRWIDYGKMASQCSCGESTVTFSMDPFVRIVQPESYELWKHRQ
Tau fibril ThT: qHTS for Inhibitors of Tau Fibril Formation, Thioflavin T Binding. Potency, µM (doses to about 57.4 µM), for the others: at the highest dose activity, negative = inhibition, hits mostly inhibitors. 2.1% of 270,000 active. AID 1460, 2008. recombinant tau K18 P301L, heparin-induced fibrillization, ThT fluorescence. Microtubule-associated protein tau (Homo sapiens), P10636; further: potency means the concentration at half of the fitted maximal effect; nearly all actives have a fitted effect of over 55% in size
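K18 P301L tau (15 uM + 0.24 uM Alexa 594-tagged), heparin 20 uM, NaOAc pH 7, 6 h 37 C; ThT 30 uM, 1 h RT, ex 450/em 510 nm.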
Tau fluor counter: Counterscreen qHTS for Inhibitors of Tau Fibril Formation, Fluorescence Polarization; tau K18 P301L (four-repeat tau fragment) Alexa594 fluorescence, heparin fibrillization; Potency, µM (doses to about 57.7 µM), without a hit: at the top dose activity change, negative = decrease; 0.93% of 280,000 active; AID 1463, 2008; further: potency means the concentration at half of the fitted maximal effect; nearly all actives have a fitted effect of over 55% in size
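Human K18 P301L tau (15 uM unlabeled plus 0.24 uM Alexa 594-labeled, final) in 100 mM sodium acetate pH 7 was mixed with compound and 20 uM heparin and incubated 6 hr at 37 C.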
Starred values were filed as active, the others as inactive; ? = inconclusive; . = not tested or not shown; [ ] = remark or other dose. Unless noted, the call rests on the fitted dose curve; in most records, active means well fitted curve in the direction sought with a large enough effect; inconclusive means small, poorly fitted or top-dose-only effect, or another doubt; inactive means no such curve, though single readings can be large; an effect the other way counts as inactive or inconclusive. Unless noted, on the % scale 0 is the no-effect control and ±100 the full control effect.

SMILES	FBPA coupling cs	Tau FP inhib	JMJD2E inh	Tau fibril ThT	Tau fluor counter
COc1cccc(NS(=O)(=O)c2ccc3[nH]cc(C(=O)NC4CCCCC4)c(=O)c3c2)c1	.	7.08µM*	.	?	3.55µM*[quencher]
COc1ccc(/C=N/NC(=O)c2cccc([N+](=O)[O-])c2)cc1OS(=O)(=O)c1ccccc1	1.4	-3.5%	-4.9%	-13.1%	14.1µM*[quencher]
CCc1ccc(NC(=O)N(Cc2ccc(C)cc2)Cc2cccn2-c2nnc(N3CCCC3=O)s2)cc1	.	-5.9%	.	-10.2%	-17.9%
CCc1ccc(NC(=O)c2ccc(F)c(S(=O)(=O)NCCc3ccc(OC)c(OC)c3)c2)cc1	.	-13.3%	.	6.0%	?
Cc1[nH]c2ccccc2c1SCCNC(=O)c1ccccc1F	.	7.6%	.	?	25.1µM*[quencher]
Cc1ccc(NS(=O)(=O)c2ccc3[nH]c4c(c3c2)CCCCCC4)cc1C	.	-1.4%	.	1.5%	12.6µM*[quencher]
O=S(=O)(Nc1cc(F)ccc1F)c1ccc2[nH]c3c(c2c1)CCCC3	.	10.8%	.	-3.8%	11.2µM*[quencher]
Cc1ccc2c(c1)c(=O)c1c3n2CCN(C(=O)CCl)C3CC1 (configuration not stated)	-42.2*	?	?	14.1µM*	?
C=C1C=CS(=O)(=O)N(C(CC(C)C)C(=O)OC)C1 (configuration not stated)	-3.1	.	.	.	.
Cc1csc2nc(CSc3nc4ccccc4o3)cn12	-51.1*	-6.7%	-2.5%	?	-9.5%
CCOc1cc(/C=C2/SC(=S)NC2=O)ccc1OC(=O)c1ccco1	8.6	?	-5.2%	12.6µM*	-21.8%
CCOC(=O)Nc1ccc(C)cc1NC(=O)OCC	-2.4	-0.1%	-6.3%	-7.2%	-4.5%
CC(C)C(C(=O)O)N1C(=O)/C(=C/C=C/c2ccco2)SC1=S (configuration not stated)	-18.3	25.1µM*	?	12.6µM*	?
COc1ccc(/C=N/Nc2cc(=O)n(C)c(=O)n2C)cc1OC	-35.0*	-6.2%	3.4%	?	0.8%
CCOc1ccc(/C=C/c2nc3ccccc3n2S(=O)(=O)c2cccc(Cl)c2)cc1	.	?	.	-9.2%	-25.7%
O=[N+]([O-])c1cccnc1N1CCC(c2cc(-c3ccc(Cl)cc3Cl)n[nH]2)CC1	-0.5	-8.9%	-4.3%	12.6µM*	?
CCOc1ccc(C(=O)N/N=C/c2ccc(-c3ccc(S(=O)(=O)Nc4ncccn4)cc3)o2)cc1	13.4	-0.6%	?	?	-19.3%
CSCC[C@H](NC(=O)c1ccc(NC[C@@H](N)CS)cc1-c1ccccc1)C(=O)O	0.1	.	.	.	.
Cc1ccc(N=c2ssnc2Cl)cc1	5.0	?	11.2µM*	14.1µM*	-25.1%
CN(C)c1ccc(N=Nc2ccccc2C(=O)OCC(=O)Nc2ccccc2C(F)(F)F)cc1	-0.8	?	-0.1%	5.01µM*	?
CC(=O)C1=C(O)C(=O)N(c2ccc(S(N)(=O)=O)cc2)C1c1cccc([N+](=O)[O-])c1 (configuration not stated)	4.8	3.8%	0.2%	-13.0%	-6.5%
CC[C@H](NC(=O)[C@H](CCCN=C(N)N)NC(=O)[C@H](Cc1c[nH]c2ccccc12)NC(=O)[C@@H](N)CS)C(=O)N[C@@H](CCCN=C(N)N)C(=O)N[C@@H](Cc1ccc(O)cc1)C(N)=O	-0.7	.	.	.	.
O=C(O)c1ccc2c(c1)C(=O)/C(=C/c1ccccc1)C2=O	-0.6	-0.2%	-9.2%	?	-16.6%
N#CC1=C(SCC(=O)c2ccccc2)NC2=C(C(=O)CCC2)C1c1ccco1 (configuration not stated)	-11.1	31.6µM*	?	12.6µM*	-26.8%
COC(=O)C(Cc1ccccc1)NS(=O)(=O)c1cc(Br)ccc1Br (configuration not stated)	-0.1	.	.	.	.
SMILES	FBPA coupling cs	Tau FP inhib	JMJD2E inh	Tau fibril ThT	Tau fluor counter
O=C(COc1ccc(F)cc1)Nc1ccccc1C(=O)OCc1cc(=O)n2nc(C3CC3)sc2n1	.	-2.5%	.	-8.8%	-12.9%
Cc1cc(N=Nc2ccc(Cl)cc2)cc(CN2CCCC2)c1O	-10.0	?	3.1%	28.2µM*	?
C[C@H](NC(=O)CNC(=O)[C@@H](NC(=O)[C@H](Cc1ccccc1)NC(=O)CNC(=O)CNC(=O)[C@@H](N)Cc1ccccc1)[C@@H](C)O)C(=O)N[C@@H](CCCN=C(N)N)C(=O)N[C@@H](CCCCN)C(=O)N[C@@H](CO)C(=O)N[C@@H](C)C(=O)N[C@@H](CCCN=C(N)N)C(=O)N[C@H](CN)CCCCN	.	1.7%	.	10.2%	-1.2%
CCn1c2ccccc2c2cc(NC(=O)c3ccco3)ccc21	-7.4	17.4%	4.1%	?	25.1µM*[quencher]
O=C(CSc1nc2ccccc2[nH]1)N=Nc1c(O)[nH]c2ccccc12	2.0	-12.7%	7.5%	14.1µM*	?
O=C(N/N=C/c1ccc(OC(=O)c2ccccc2)c([N+](=O)[O-])c1)c1ccc(O)cc1	-0.1	-11.9%	-13.7%	8.91µM*	?
